# D1 ag: human D1 receptor agonism. P21728. HEK293 T-REx D1 cells, calcium flux, agonist mode. activation, % at 2 µM. 360,000 compounds, 1% hits. AID 504660; in the data active means activation above about 30%; further: 0% is about no effect
# Target sequence (P21728 whole entry, looked up): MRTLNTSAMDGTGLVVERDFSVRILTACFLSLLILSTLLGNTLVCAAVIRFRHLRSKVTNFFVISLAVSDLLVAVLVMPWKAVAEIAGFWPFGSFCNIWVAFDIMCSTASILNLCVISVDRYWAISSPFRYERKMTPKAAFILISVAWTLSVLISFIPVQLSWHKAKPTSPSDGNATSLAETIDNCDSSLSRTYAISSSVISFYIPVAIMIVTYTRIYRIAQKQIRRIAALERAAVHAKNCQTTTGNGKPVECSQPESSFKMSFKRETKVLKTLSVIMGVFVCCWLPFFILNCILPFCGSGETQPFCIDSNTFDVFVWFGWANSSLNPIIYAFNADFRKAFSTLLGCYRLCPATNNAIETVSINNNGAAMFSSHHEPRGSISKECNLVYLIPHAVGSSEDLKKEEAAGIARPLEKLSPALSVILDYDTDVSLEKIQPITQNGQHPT
#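 Tetracycline-induced HEK293 TREx D1 cells, force-coupled to calcium signalling, were dye-loaded with a no-wash calcium kit. Compound was pin-added after a 10 s baseline. Fluorescence was read kinetically at 1 cycle/s for 180 s, with calcium rises flagged as agonism.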
# GALK inhibitor: galactokinase (human) inhibition; AID 1868; Potency, µM (doses to about 57.5 µM), without a hit: at the highest dose activity change, negative = inhibition, most hits filed as inhibitors; 270,000 compounds, 0.007% hits; Purified GALK, Kinase-Glo residual ATP luminescence; further: potency means the concentration at half of the fitted maximal effect; on the % scale 0 is the no-effect control and ±100 the full control effect
#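 5 nM enzyme, 35 uM ATP, 100 uM galactose, 20 mM HEPES pH8.0, 5 mM MgCl2; 1 h RT; residual ATP by Kinase-Glo Plus luminescence, qHTS format.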
# D1 PAM: human D1 dopamine receptor positive modulation | potentiation, % at 10 µM | HEK293 TREx D1 cells, calcium flux, dopamine EC20 potentiation | 360,000 compounds, 0.036% hits; in the data active means potentiation above about 30%; further: 0% is about no effect
# USP2a block: blocks human ubiquitin-specific protease USP2a | USP2 core, Ub-CHOP2 coupled fluorogenic reporter, 485/531 | 330,000 compounds, 0.01% hits | AID 463254 | O75604 | Potency, µM (titrated, usually from 38.3 µM), for the others: at the highest dose activity change, negative = inhibition, hits mostly inhibitors;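 further: potency means the concentration at half of the fitted maximal effect; plate controls were DMSO wells for no effect and full inhibition by NEM control for full effect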
#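 Cell-free coupled assay: 10nM USP2 core preincubated 30min RT with compound in Tris-HCl pH 8.0/CaCl2/CHAPS buffer, then 25nM Ub-CHOP2 and 25nM reporter substrate; fluorescence (Ex 485/Em 531) read after 60min RT, normalized to NEM inhibition, concentration-response curves fitted.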
# Eya2 phos inh: Eya2 (human) phosphatase inhibition. AID 488837. Potency, µM (series often up to 76.9 µM), for inactives: top-dose activity, negative = inhibition, hits mostly inhibitors. recombinant Eya2, OMFP fluorescence dephosphorylation (OMFP is methylfluorescein phosphate). 330,000 compounds, 0.006% hits. O00167; further: potency means the concentration at half of the fitted maximal effect; on the % scale 0 is the no-effect control and ±100 the full control effect
#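 Eya2 protein (added as 0.2 uM solution) was preincubated with compound for 10 min at ambient temperature in 50 mM HEPES pH 7.5, 50 mM NaCl, 5 uM MgCl2, 0.05% BSA, 1 mM DTT. OMFP (added at 50 uM) then reacted 10 min; fluorescence read at 485/525 nm.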
# D1 antagonist: human D1 dopamine receptor antagonism; P21728; HEK293 TREx D1 cells, calcium flux, dopamine EC80; stronger effect = lower value; activity change, negative = inhibition, % at 10 µM; 360,000 compounds, 3.2% hits; AID 504652; in the data active means activity change below about -30%; further: on the % scale 0 is the no-effect control and ±100 the full control effect
#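 HEK293 T-REx cells expressing inducible, force-coupled D1 receptor; no-wash Ca dye, 30–90 min RT. Cmpd → 180 s read at 1 Hz → EC80 DA → 180 s read.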
# The depositor's hits bear a star; ? = inconclusive; . = no result given; [ ] = another dose, or the depositor's remark. Sampled rows, rich in hits. Any-hit rate of the full collection: about 3.9%. Unless noted, the call rests on the fitted dose curve; in most records, active means well fitted inhibition curve with a large enough effect; inconclusive means small, poorly fitted or top-dose-only effect, or effect the other way; inactive means flat fitted curve, though single readings scatter.
SMILES,D1 ag,GALK inhibitor,D1 PAM,USP2a block,Eya2 phos inh,D1 antagonist
O=C(CCc1ccccc1)Nc1ccccc1[N+](=O)[O-],0,1%,-9,1%,-12%,-36*
CCOC(=O)c1c(C)[nH]c(C)c1S(=O)(=O)N1CCC(C(=O)NCc2cccc(C)c2)CC1,3,.,-2,.,.,-6
Cc1cccc(C(=O)Nc2nc3nc(-c4ccccc4)cc(=O)n3[nH]2)c1,1,.,-2,.,.,10
CCN(CC)S(=O)(=O)c1ccc(NC2CCCc3ccccc32)nc1 (configuration not stated),5,-5%,-7,-2%,-20%,-31*
c1ccc2c(c1)nc(N1CCCCCC1)c1ccccc12,2,0%,12,0%,1%,15
COc1ccc(Cn2c(NCC(C)C)nc3c2c(=O)n(C)c(=O)n3C)cc1,2,.,0,.,.,-41*
FC(F)(F)c1ccccc1-n1c(-c2ccco2)n[nH]c1=S,3,2%,32*,0%,?,4
O=C1c2ccc([N+](=O)[O-])cc2C(=O)N1c1ccc(Cl)cn1,0,7%,2,0%,6%,1
CCCOC1CCCN(C(=O)c2ccc(OC3CCN(C(=O)CCOC)CC3)cc2)C1 (configuration not stated),2,4%,-6,3%,15%,-1
O=C(CSc1nnc(CNC(=O)c2cccs2)o1)Nc1ccc2c(c1)OCO2,-2,-1%,-2,3%,-13%,-36*
COc1ccc(-c2csc(/C(C#N)=C\c3ccc(OC)c([N+](=O)[O-])c3)n2)cc1,2,2%,-2,-2%,-16%,1
CN(Cc1ccccc1Br)C(=O)CN1C(=O)NC2(CCCCCC2)C1=O,-1,.,-5,-4%,-11%,-76*
CN=C1S/C(=C\c2cc(C)n(-c3ccccc3F)c2C)C(=O)N1C,6,1%,-4,1%,-29%,-43*
Cc1cccc(/C=N/NC(=O)c2ccc(NC(=O)c3ccc(F)cc3)cc2)n1,-3,7%,-8,-1%,3%,-51*
O=C(CSc1ncccn1)N/N=C/c1cccc(OC2CSC2)c1,11,1%,-10,4%,?,-36*
O=c1cc(-c2ccccc2)nc(SCc2nc(-c3ccccc3Cl)no2)[nH]1,-1,.,-1,.,.,-2
COc1cccc(C2CC(c3cccc(Br)c3)n3ncnc3N2)c1 (configuration not stated),1,-5%,-4,1%,-1%,-57*
CC(C)(C)C(=O)NC(=S)NNC(=O)C(c1ccccc1)c1ccccc1,350*,-2%,34*,-8%,-3%,24
O=C(NCc1cccc(Br)c1)c1cccn1-c1nnc(N2CCCCC2)s1,2,.,2,.,.,13
O=C(Cc1ccc(Cl)cc1)NNC(=S)NC(=O)c1cccs1,47*,-3%,-5,-7%,-1%,4
CSc1cccc(NC(=O)CN(C)S(=O)(=O)c2ccc3c(c2)CCCN3C(C)=O)c1,8,.,-5,.,.,2
CCOC(=O)c1ccc(NS(=O)(=O)c2cc(-c3onc(C)c3C)ccc2C)cc1,0,.,-1,.,.,6
CC(C)CC(=O)Nc1c2c(nn1-c1cccc(Cl)c1)CS(=O)C2 (configuration not stated),2,3%,8,-3%,-3%,-33*
CCOc1ccc2nc(C)cc(C(=O)O)c2c1,2,-2%,-3,0%,-20%,23
COc1ccc(C(c2c(NC(C)=O)sc3c2CCCC3)N2CCN(CCO)CC2)cc1OC (configuration not stated),6,8%,2,1%,-3%,-11
SMILES,D1 ag,GALK inhibitor,D1 PAM,USP2a block,Eya2 phos inh,D1 antagonist
COc1ccc(/C=C\c2onc(C)c2S(=O)(=O)N2CCC(C(=O)Nc3cccc(Cl)c3)CC2)cc1,3,.,0,.,.,-27
CC(=O)NCCC(=O)N(C)CC1CCN(CCc2cccc(C(F)(F)F)c2)CC1,3,-3%,-3,-1%,8%,3
Cc1ccc(NC(=O)CSc2nc(-c3ccco3)nc3cc(=O)[nH]n23)cc1,-1,.,-2,.,.,-8
Cc1nn(CC(=O)NCc2cc3ccccc3[nH]2)c(C)c1[N+](=O)[O-],-2,-4%,-18,1%,7%,-41*
COc1cc2c(C(=O)N3CCN(c4cccc(Cl)c4)CC3)cn(C)c(=O)c2cc1OC,1,1%,1,0%,3%,-4
O=C(NCc1ccc(Cl)cc1)c1cnc2sc(N3CCCC3)nn2c1=O,0,.,3,.,.,2
O=C(Nc1ccc(OC(F)F)c(Cl)c1)Nc1ccc2c(c1)OCO2,17,-8%,-9,0%,-1%,-36*
Oc1ccc2ccccc2c1C=Nc1ccc(N2CCOCC2)cc1,52*,-4%,-6,-11%,9%,2
CCc1ccc(NC(=O)Cn2c(=O)n(Cc3ccc(C)cc3)c(=O)c3cccnc32)cc1,0,.,-3,.,.,11
Cn1nc(-c2ccccc2F)c2cc(C(=O)NCc3ccccc3Cl)sc21,16,.,-2,.,.,-9
CCCC1(c2ccccc2)NC(=O)N(CC(=O)Nc2cc(S(=O)(=O)N3CCOCC3)ccc2Cl)C1=O (configuration not stated),7,9%,-5,1%,-7%,-30*
COCCCn1c(=O)c2sccc2n2c(CCCC(=O)Nc3cccc(OC)c3)nnc12,0,.,-3,.,.,-12
CCOc1ccc(CCNC(=O)CS(=O)(=O)Cc2nc(-c3cccc(Cl)c3)oc2C)cc1,8,.,0,.,.,-16
CCCCOC(=O)Cn1c(=O)n(CC(=O)OCCCC)c2ccccc21,1,-1%,3,-1%,-16%,-8
CCc1ccc(S(=O)(=O)c2cn(Cc3ccc(OC)cc3)c3cc(OC)c(OC)cc3c2=O)cc1,9,.,0,.,.,-1
COc1cccc(-c2c(C(=O)N/N=C(\C)c3cccs3)nnn2-c2nonc2N)c1,216*,-4%,0,1%,-6%,22
Cc1ccc(NC(=O)Cn2c(=O)n(Cc3ccccc3)c(=O)c3c(C)c(C)sc32)c(C)c1,-1,.,1,.,.,-8
COc1ccc(OC)c(Nc2c3ccccc3nc3ccccc23)c1,11,2%,-13,-4%,0%,-54*
COc1cc(C2CC(=O)c3cnc(NC(=O)COc4ccccc4)nc3C2)cc(OC)c1OC (configuration not stated),2,3%,-3,2%,1%[15.4 µM],-30*
O=C(O)COc1ccc(-c2nnn(CC(=O)O)n2)cc1,0,-1%,-6,.,.,-36*
